The record followed here is PubChem BioAssay (Tox21).

Molecules are shown by their SMILES. Activity calls are given as the source filed them. Unless noted, the call rests on the fitted dose curve; in most records, active means well fitted curve in the direction sought with a large enough effect in the repeat runs; inconclusive means weak or mixed curves; inactive means no such curve, though single readings can be large; an effect the other way counts as inactive or inconclusive.

Test [1] deals with thyroid hormone receptor (rat, GH3 cells). Briefly: qHTS assay to identify small molecule agonists of the thyroid receptor (TR) signaling pathway (AID 743066; calls by dose curve). A general note: qHTS replaces the single test concentration by a dilution series.
Test [2] concerns the target Estrogen receptor (Homo sapiens) (UniProt P03372). Briefly: qHTS assay to identify small molecule antagonists of the estrogen receptor alpha (ER-alpha) signaling pathway (AID 743069; active means well fitted curve in the direction sought with a large enough effect in the signal ratio in the repeat runs, not every such curve was filed as active; inconclusive means weak or mixed curves, or effect the other way; inactive means no such curve, though single readings can be large or run the other way; the % refers to the signal ratio; further: potency means the concentration at half of the fitted maximal effect). An outline of the steps:
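Compound effects are measured against 17beta-estradiol stimulation in HEK293 cells with a UAS-controlled beta-lactamase reporter for ER-alpha. Exposure lasts 18 hr at 37C; LiveBLAzer B/G FRET substrate follows for 2 hr at room temperature.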

Test [3] in a line: qHTS assay to identify small molecule antagonists of the estrogen receptor alpha (ER-alpha) signaling pathway - cell viability counter screen (AID 743074; calls by dose curve;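 further: HEK293 cells carrying ER-alpha-UAS-bla reporter stimulated with 17beta-estradiol; nearly all actives have a fitted effect of over 45% in size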).
Test [4] has as its target Estrogen receptor (Homo sapiens) (UniProt P03372). The test can be described thus: qHTS assay to identify small molecule agonists of the estrogen receptor alpha (ER-alpha) signaling pathway (AID 743075; calls by dose curve).
Test [5] shares this target. Briefly: qHTS assay to identify small molecule agonists of the estrogen receptor alpha (ER-alpha) signaling pathway using the BG1 cell line (AID 743079). Further: nearly all actives have a fitted effect of over 20% in size. Further: potency means the concentration at half of the fitted maximal effect.
The nature of test [6]: qHTS assay to identify small molecule antagonists of the estrogen receptor alpha (ER-alpha) signaling pathway using the BG1 cell line (AID 743080; calls by dose curve;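 further: BG1 cells stimulated with 17beta-estradiol alongside compound; nearly all actives have a fitted effect of over 25% in size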; further: potency means the concentration at half of the fitted maximal effect). Summed up: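 BG1-Luc-4E2 cells (endogenous full-length ER-alpha, 4xERE luciferase) hormone-starved 5 days in charcoal-stripped FBS, plated 4,000/well for 24 h, then compound plus 17beta-estradiol for 21.5 h at 37 C; ONE-Glo luminescence read.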

Test [7] in a line: qHTS assay to identify small molecule antagonists of the estrogen receptor alpha (ER-alpha) signaling pathway using the BG1 cell line - cell viability counter screen (AID 743081).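 Further: compound given together with 17beta-estradiol as the ER stimulus; series mostly up to about 70 µM; nearly all actives have a fitted effect of over 45% in size.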
Test [8] can be described thus: qHTS assay to identify aromatase inhibitors - cell viability counter screen (AID 743084).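 Further: cells stimulated with testosterone during compound exposure; nearly all actives have a fitted effect of over 55% in size.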
The target in test [9] is Aryl hydrocarbon receptor (Homo sapiens) (UniProt P35869). Briefly: qHTS assay to identify small molecule that activate the aryl hydrocarbon receptor (AhR) signaling pathway (AID 743085).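 Further: HG2L7.5c1 human HepG2 liver cells with stably integrated DRE-driven firefly reporter; series mostly up to about 70 µM; nearly all actives have a fitted effect of over 15% in size.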 An outline of the steps:
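Compounds were tested in HepG2 hepatocellular carcinoma cells harbouring a stably integrated luciferase gene under control of 20 DREs. Increased reporter signal after 24 h treatment at 37C was taken as AhR activation.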

Test [10] is described as follows: qHTS assay to identify small molecule that activate the aryl hydrocarbon receptor (AhR) signaling pathway - cell viability counter screen (AID 743086). Further: nearly all actives have a fitted effect of over 45% in size. Further: potency means the concentration at half of the fitted maximal effect. Summed up: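 Cytotoxicity counter screen: CellTiter-Fluor signal (30 min, 37 C) in 4000 HepG2 cells/well carrying the DRE-luciferase reporter, following 24 h compound exposure at 37 C.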
Test [11] deals with Peroxisome proliferator-activated receptor gamma (Homo sapiens) (UniProt P37231). Briefly: qHTS assay to identify small molecule agonists of the peroxisome proliferator-activated receptor gamma (PPARg) signaling pathway (AID 743094; active means well fitted activation curve with a large enough effect in the signal ratio in the repeat runs, not every such curve was filed as active; inconclusive means weak or mixed curves, or effect the other way; inactive means no such curve, though single readings can be large or run the other way; the % refers to the signal ratio). Summed up: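 GeneBLAzer PPARg UAS-bla HEK293H cells carrying a stably integrated beta-lactamase reporter were pre-incubated 5 h at 37C, then exposed to compounds in DMSO for 17 h at 37C; LiveBLAzer B/G FRET substrate was added for 1 h at room temperature and fluorescence read.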

Test [12] can be described thus: qHTS assay to identify small molecule antagonists of the peroxisome proliferator-activated receptor gamma (PPARg) signaling pathway - cell viability counter screen (AID 743194). Further: nearly all actives have a fitted effect of over 55% in size. Further: potency means the concentration at half of the fitted maximal effect. Summed up: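 Viability was measured as CellTiter-Glo luminescence in GeneBLAzer PPARg UAS-bla HEK293H cells. These cells had been exposed 17 h at 37 C to compounds together with rosiglitazone at 50 nM final, with the beta-lactamase readout taken in the same wells.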

A short description of test [13]: qHTS assay for small molecule agonists of the antioxidant response element (ARE) signaling pathway (AID 743202; active means well fitted activation curve with a large enough effect in the signal ratio in the repeat runs, not every such curve was filed as active; inconclusive means weak or mixed curves, or effect the other way; inactive means no such curve, though single readings can be large or run the other way; the % refers to the signal ratio; further: potency means the concentration at half of the fitted maximal effect). An outline of the steps:
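An ARE-responsive beta-lactamase gene stably integrated in HepG2 cells serves as reporter. After 5 h plating and 16 h compound incubation at 37 C, fluorescence of the B/G FRET substrate was measured.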

A short description of test [14]: qHTS assay for small molecule activators of the heat shock response signaling pathway - cell viability counter screen (AID 743209). Further: nearly all actives have a fitted effect of over 50% in size. Further: potency means the concentration at half of the fitted maximal effect. An outline of the steps: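 CellSensor HSE-bla HeLa cells, plated overnight at 37 C/5% CO2, were exposed to compounds in DMSO for 5 h at 37 C. Viability was then read in the same wells by CellTiter-Glo luminescence after 30 min at room temperature.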

In the next test the target is Aromatase (Homo sapiens) (UniProt P11511). The test can be described thus: qHTS assay to identify aromatase inhibitors (AID 743083). Further: nearly all actives have a fitted effect of over 55% in size. Further: potency means the concentration at half of the fitted maximal effect.
Test [15] is described as follows: qHTS assay for small molecule agonists of the antioxidant response element (ARE) signaling pathway - cell viability counter screen (AID 743203; calls by dose curve; further: nearly all actives have a fitted effect of over 55% in size; further: potency means the concentration at half of the fitted maximal effect). Summed up: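 CellSensor ARE-bla HepG2 cells, 2,000 per well, rested 5 hrs at 37C/5% CO2, then exposed to compound in DMSO for 16 hrs; viability read as CellTiter-Glo luminescence after 30 min at room temperature, in the reporter wells.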

Test [16] deals with Peroxisome proliferator-activated receptor gamma (Homo sapiens) (UniProt P37231). Briefly: qHTS assay to identify small molecule antagonists of the peroxisome proliferator-activated receptor gamma (PPARg) signaling pathway (AID 743191; calls by dose curve; further: series mostly up to about 63 µM; nearly all actives have a fitted effect of over 30% in size). Summed up:
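Beta-lactamase reporter under UAS control in HEK293H PPARg-bla cells; compound treatment 17 h at 37C. Read-out: fluorescence intensity after 1 h room-temperature incubation with LiveBLAzer B/G FRET substrate.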

The nature of test [17]: qHTS assay for small molecule activators of the heat shock response signaling pathway (AID 743210; active means well fitted activation curve with a large enough effect in the signal ratio in the repeat runs, with a control signal flat, not every such curve was filed as active; inconclusive means weak or mixed curves; the % refers to the signal ratio;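 further: HeLa cells with beta-lactamase reporter driven by heat shock elements; series mostly up to about 63 µM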). An outline of the steps:
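In HSE-bla HeLa cells, 5 h compound incubation (37 C) precedes addition of LiveBLAzer B/G substrate; after 2.5 h at room temperature, fluorescence intensity indicates reporter induction.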

Sequence of Peroxisome proliferator-activated receptor gamma (Homo sapiens) (P37231 whole entry, looked up): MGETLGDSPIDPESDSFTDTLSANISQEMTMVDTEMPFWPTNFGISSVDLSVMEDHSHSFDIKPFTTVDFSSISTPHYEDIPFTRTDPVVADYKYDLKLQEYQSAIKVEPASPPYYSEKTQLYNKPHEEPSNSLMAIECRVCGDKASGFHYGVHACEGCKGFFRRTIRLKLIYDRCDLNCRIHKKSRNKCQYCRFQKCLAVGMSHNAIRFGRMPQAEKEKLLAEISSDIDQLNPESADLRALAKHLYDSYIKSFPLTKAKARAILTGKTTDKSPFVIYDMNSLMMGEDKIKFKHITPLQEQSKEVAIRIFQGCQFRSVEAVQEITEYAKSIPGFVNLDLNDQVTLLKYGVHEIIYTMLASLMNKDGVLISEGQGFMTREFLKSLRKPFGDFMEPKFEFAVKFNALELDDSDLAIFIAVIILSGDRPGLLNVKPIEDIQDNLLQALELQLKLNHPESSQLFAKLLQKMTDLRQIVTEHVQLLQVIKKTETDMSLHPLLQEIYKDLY
Sequence of Aromatase (Homo sapiens) (P11511 whole entry, looked up): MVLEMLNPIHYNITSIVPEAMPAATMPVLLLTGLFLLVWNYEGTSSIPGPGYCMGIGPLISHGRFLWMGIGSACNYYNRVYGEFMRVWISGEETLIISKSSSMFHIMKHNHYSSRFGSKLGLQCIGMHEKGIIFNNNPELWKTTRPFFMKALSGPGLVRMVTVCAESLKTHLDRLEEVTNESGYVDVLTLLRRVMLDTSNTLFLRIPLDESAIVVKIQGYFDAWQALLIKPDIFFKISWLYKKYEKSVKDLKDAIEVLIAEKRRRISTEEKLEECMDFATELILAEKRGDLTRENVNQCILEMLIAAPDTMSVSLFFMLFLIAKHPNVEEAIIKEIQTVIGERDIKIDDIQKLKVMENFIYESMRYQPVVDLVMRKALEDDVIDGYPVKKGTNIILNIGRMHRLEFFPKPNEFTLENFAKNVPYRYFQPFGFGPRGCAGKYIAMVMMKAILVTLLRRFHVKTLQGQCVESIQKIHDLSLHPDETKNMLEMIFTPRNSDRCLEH
Sequence of Estrogen receptor (Homo sapiens) (P03372 whole entry, looked up): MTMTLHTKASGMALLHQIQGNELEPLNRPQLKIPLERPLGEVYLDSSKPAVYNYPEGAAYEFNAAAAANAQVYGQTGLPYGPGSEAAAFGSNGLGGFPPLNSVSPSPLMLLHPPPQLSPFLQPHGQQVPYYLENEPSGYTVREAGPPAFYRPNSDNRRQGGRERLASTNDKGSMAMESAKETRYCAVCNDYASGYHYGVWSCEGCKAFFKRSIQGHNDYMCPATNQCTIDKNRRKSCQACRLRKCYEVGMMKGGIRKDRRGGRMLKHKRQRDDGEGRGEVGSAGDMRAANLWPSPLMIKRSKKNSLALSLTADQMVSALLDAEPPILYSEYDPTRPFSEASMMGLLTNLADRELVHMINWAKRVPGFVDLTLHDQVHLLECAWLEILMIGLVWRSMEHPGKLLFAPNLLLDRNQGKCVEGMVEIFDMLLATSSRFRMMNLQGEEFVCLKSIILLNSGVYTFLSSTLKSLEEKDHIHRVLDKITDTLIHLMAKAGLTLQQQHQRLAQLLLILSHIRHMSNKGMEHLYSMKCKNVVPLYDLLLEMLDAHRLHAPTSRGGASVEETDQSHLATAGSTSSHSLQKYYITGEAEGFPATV
Sequence of Aryl hydrocarbon receptor (Homo sapiens) (P35869 whole entry, looked up): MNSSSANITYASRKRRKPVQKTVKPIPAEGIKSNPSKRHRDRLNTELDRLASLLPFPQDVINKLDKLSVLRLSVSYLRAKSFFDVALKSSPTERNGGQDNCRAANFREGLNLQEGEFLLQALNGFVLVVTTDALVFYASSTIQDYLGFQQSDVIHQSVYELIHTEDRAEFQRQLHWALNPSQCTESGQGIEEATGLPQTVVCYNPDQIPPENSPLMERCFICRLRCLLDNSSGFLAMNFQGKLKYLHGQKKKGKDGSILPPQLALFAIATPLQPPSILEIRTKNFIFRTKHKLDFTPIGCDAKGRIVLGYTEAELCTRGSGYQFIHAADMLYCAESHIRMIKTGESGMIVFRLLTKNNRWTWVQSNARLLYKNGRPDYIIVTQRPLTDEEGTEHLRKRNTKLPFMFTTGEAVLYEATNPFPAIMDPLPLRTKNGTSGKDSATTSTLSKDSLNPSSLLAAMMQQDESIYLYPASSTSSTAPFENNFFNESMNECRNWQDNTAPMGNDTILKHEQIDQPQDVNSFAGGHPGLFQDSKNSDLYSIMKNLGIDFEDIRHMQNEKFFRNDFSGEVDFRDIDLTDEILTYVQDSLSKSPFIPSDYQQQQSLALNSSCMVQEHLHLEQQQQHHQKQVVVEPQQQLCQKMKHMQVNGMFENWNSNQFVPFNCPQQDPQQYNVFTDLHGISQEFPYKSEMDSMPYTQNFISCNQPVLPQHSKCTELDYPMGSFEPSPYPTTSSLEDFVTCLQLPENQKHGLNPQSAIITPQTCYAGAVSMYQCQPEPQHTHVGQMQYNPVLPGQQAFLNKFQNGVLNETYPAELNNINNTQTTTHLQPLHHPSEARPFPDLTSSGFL

As to `Cc1cc(C(C)(C)C)c(O)c(C)c1Cn1c(=O)n(Cc2c(C)cc(C(C)(C)C)c(O)c2C)c(=O)n(Cc2c(C)cc(C(C)(C)C)c(O)c2C)c1=O`, in test [1], the result was inactive. In addition, in [2], the Potency was 17.4 µM [inconclusive] (active). Further, the Potency result in [3], in test [4], in [5], in test [6], in test [7] and in [8] was “inactive” in each case. The Potency result in test [9], in test [10], in test [11], in test [12], in test [13] and in test [14] was “inactive” in each case.
Take `C/C=C/C=C/COC(=O)C(C)C`: the molecule was classed as inactive in [1]. Besides, the Potency entry in test [3], in test [7], in [9], in test [10] and in test [12] was “inactive” each time. For the same molecule, the Potency was 68.6 µM (active) with Aromatase (Homo sapiens) and 61.1 µM (active) in [13].
Turning to `CN1CCN(Cc2cc(-c3ccc4[nH]c(=O)oc4c3)co2)[C@@H](c2ccc(F)cc2)C1`, the Potency was 47.1 µM [inhibitor] (active) in [2] and 52.4 µM (active) in [10]. The Potency result in test [3], in [4], in [9], in test [12], in test [15] and in test [14] was “inactive” each time.
Take `CCC(=O)C(=O)CC`: in test [1], the call was inactive. Besides, the Potency entry in test [3], in test [7] and in test [14] was “inactive” each time.
For the molecule `CCCCCC(C)OC(=O)COc1ccc(Cl)c2cccnc12` (stereo unspecified), the molecule was called inactive in test [1]. In addition, the Potency entry in [4], in test [5], in test [6], in [7], in test [8] and in test [11] was “inactive” in each case. For the same molecule, the Potency result in test [12], in test [13], in test [15] and in test [14] was “inactive” each time.
Turning to `Cl[Si](Cl)(c1ccccc1)c1ccccc1`, the molecule was called inactive in [1]. For the same molecule, the Potency result in test [2], in test [3], in test [4], in test [5], in test [6] and in test [7] was “inactive” each time. In addition, the Potency result (with Aromatase (Homo sapiens); in [8]; in test [10]; in test [12]; in test [14]) was “inactive” in each case.
For the molecule `Cc1c(N)cccc1C(F)(F)F`, the Potency result in test [16], in [12], in test [15] and in [14] was “inactive” in each case.
As to `Fc1ccc(C(c2ccc(F)cc2)N2CCNCC2)cc1`, the Potency in [12] is 26.6 µM (active); in test [15], 16.8 µM (active); in test [14], 15 µM (active).
Consider `CN(C)CCN1CCN(c2cccc(Cl)c2)C1=O`, for which the Potency result in [12], in [13], in test [15] and in test [14] was “inactive” in each case.
For `COC1=C(OC)C(=O)C(CCCCCCCCCCO)=C(C)C1=O`, the Potency result in test [3], in [4], in test [7], in [9], in test [10] and in test [12] was “inactive” in each case. Besides, the Potency result in test [13], in [15] and in test [17] was “inactive” in each case. In addition, the Potency in the test with Aromatase (Homo sapiens) was 29.8 µM (active).
Take `CN(C)[C@@H](CCOc1cccc2ccccc12)c1ccccc1`: the Potency result in [14] is “inactive”.
As for `CCC(C)n1ncn(-c2ccc(N3CCN(c4ccc(OC[C@H]5CO[C@](Cn6cncn6)(c6ccc(Cl)cc6Cl)O5)cc4)CC3)cc2)c1=O` (stereo partly specified), the Potency result (in test [3]; in test [4]; in test [7]; in the test with Aromatase (Homo sapiens); in test [8]; in test [9]) was “inactive” each time. The Potency entry in [10], in test [11], in [16], in [12] and in test [14] was “inactive” each time. Further, in [6], the Potency is 13.3 µM (active).
Take `CC(C)(C)C1CCC(=O)CC1`: the Potency result in test [2], in test [3], in test [4], in [5], in test [6] and in [7] was “inactive” each time. Also, the Potency entry (with Aromatase (Homo sapiens); in test [8]; in [9]; in test [10]; in test [11]; in test [12]) was “inactive” in each case. In addition, in test [15], the Potency result was “inactive”.
`CC[C@H](C)COC(=O)/C=C/c1ccc(N=Cc2ccc(OC)cc2)cc1`: the outcome in [1] was inactive. In addition, the Potency result in test [4], in [7], in [12], in [15] and in [14] was “inactive” each time. Further, the Potency in test [5] is 2.73 µM (active).
`CCCc1ccc(OCC(=O)N2CCN(C(=O)COc3ccc(CCC)cc3OC)CC2)c(OC)c1`: the Potency entry in test [12], in [15], in test [14] and in [17] was “inactive” each time. Besides, the Potency in [13] is 29.8 µM (active).
On to `Cc1cccc(C)c1NC(=O)c1ccc(N)cc1`, for which the Potency entry in [16], in test [12], in test [13], in test [15] and in [14] was “inactive” in each case.
Regarding `C#Cc1ccc(-c2ccccc2F)cc1`, the Potency result in test [12], in [15] and in test [14] was “inactive” throughout.
Regarding `Cc1c(C)c([N+](=O)[O-])c(C(C)(C)C)c([N+](=O)[O-])c1C`, the Potency entry in [2], in test [4], in test [5], in test [6], in test [7] and in test [8] was “inactive” in each case. The Potency result in test [9], in [10], in test [11], in test [13], in test [14] and in [17] was “inactive” in each case.
`CCCCC/C=C\C/C=C\CCCCCCCC(=O)O`: the molecule was called inactive in [1]. The Potency result in test [2], in test [3], in test [4], in test [5], in test [6] and in test [7] was “inactive” throughout. The Potency result (with Aromatase (Homo sapiens); in [8]; in test [10]; in test [11]; in [12]) was “inactive” each time. Also, the Potency in test [13] is 61.1 µM (active); in test [14], 42.9 µM (active).
`S=C([S-])NCCNC(=S)[S-].S=C([S-])NCCNC(=S)[S-].[Mn+2].[Zn+2]`: in test [1], the outcome was inactive. Also, the Potency result (with Aromatase (Homo sapiens); in test [8]; in test [9]; in test [10]; in test [14]) was “inactive” throughout. Besides, in test [13], the Potency is 4.73 µM (active).
As for `CC(C)=CCNc1ncnc2c1ncn2[C@@H]1O[C@H](CO)[C@@H](O)[C@H]1O`, the Potency in test [12] was 9.44 µM (active); in [15] it was 5.96 µM (active); in test [14], 13.3 µM (active). The Potency entry in test [17] was “inactive”.
